Compound activity (PubChem BioAssay)
SmPrx2 inh = blocks S. mansoni peroxiredoxin 2 enzymatic activity; Potency, µM; S. mansoni Prx2 activity coupled to TGR/GSH (TGR is thioredoxin glutathione reductase), NADPH fluorescence loss, qHTS; actives 0.07% (n = 65,000)
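Activity is read as the drop in NADPH fluorescence (365/450 nm), recorded every 30 sec for 8 min after H2O2 addition. Prx2 is coupled to TGR-driven NADPH oxidation through glutathione, in phosphate buffer pH 7.4.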
LT uptake inh = inhibitors of anthrax lethal toxin internalization | Cells, anthrax lethal toxin internalization, FRET ratio (460/530) | Potency, µM (doses to about 40 µM), for the others: top-dose activity change, negative = inhibition, hits mostly inhibitors | actives 0.67% (n = 70,000); further: on the % scale 0 is the no-effect control and ±100 the full control effect; nearly all actives have a fitted effect of over 50% in size
AmpC inh det = inhibitors of E. coli AmpC beta-lactamase with detergent | P00811 | purified AmpC, nitrocefin hydrolysis with detergent | Potency, µM (highest dose often 28.7 µM), for inactives: top-dose activity change, negative = inhibition | actives 0.09% (n = 71,000); active means well fitted curve in the direction sought with a large enough effect; inconclusive means small, poorly fitted or top-dose-only effect; further: on the % scale 0 is the no-effect control and ±100 the full control effect
Target sequence (P00811 whole entry, looked up): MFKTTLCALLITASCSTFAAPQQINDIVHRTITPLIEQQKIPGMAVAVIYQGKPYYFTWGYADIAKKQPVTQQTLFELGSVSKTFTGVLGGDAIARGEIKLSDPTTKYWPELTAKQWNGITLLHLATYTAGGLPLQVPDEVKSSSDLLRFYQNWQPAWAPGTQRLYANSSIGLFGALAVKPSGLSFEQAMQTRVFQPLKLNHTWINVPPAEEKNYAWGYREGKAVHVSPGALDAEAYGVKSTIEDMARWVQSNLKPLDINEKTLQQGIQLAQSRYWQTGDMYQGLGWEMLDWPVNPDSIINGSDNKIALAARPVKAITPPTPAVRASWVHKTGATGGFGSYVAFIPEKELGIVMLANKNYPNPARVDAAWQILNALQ
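E. coli AmpC (5.3 nM) in 20 mM phosphate pH 7.0 with 0.01% Triton X-100, preincubated 15 min RT with compound; nitrocefin (2 uL of 800 uM stock) hydrolysis followed by 480 nm absorbance every 20 s over 4 min.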
AmpC nodet inh = blocks E. coli AmpC beta-lactamase in absence of detergent | P00811 | AmpC nitrocefin hydrolysis, absorbance 480 nm, no detergent | Potency, µM (top dose mostly 28.7 µM), without a hit: at the highest dose activity change, negative = inhibition | actives 1.8% (n = 71,000) | AID 585; further: % of control where 0% means no effect
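AmpC in 20 mM phosphate buffer pH 7.0 was preincubated 15 min at room temperature with compounds. Nitrocefin (800 uM stock) was then added and hydrolysis followed at 480 nm every 20 s for 4 min.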
* hit, by the source's call; [ ] = another dose, or the depositor's remark. An excerpt weighted towards active compounds, which were near 2.6% of everything screened. Unless noted, the call rests on the fitted dose curve. Potency means the concentration at half of the fitted maximal effect.

Results for O=C(Nc1ccccc1)c1ccc2nc(-c3ccco3)c(-c3ccco3)nc2c1 ?
SmPrx2 inh: >57; LT uptake inh: inconclusive; AmpC inh det: -7%; AmpC nodet inh: -3%

What do the screens show for `C=C1Cn2c(nnc2-c2ccc(Cl)cc2)S1`?
SmPrx2 inh: >57; LT uptake inh: 1%; AmpC inh det: 12%; AmpC nodet inh: 4µM*[single pt active]

Results for Oc1ccc(CNc2ccc(F)cc2)c2cccnc12 ?
SmPrx2 inh: inconclusive; LT uptake inh: -6%; AmpC inh det: 1%; AmpC nodet inh: 10µM*

How did C[C@@H]1/C=C\CC(=O)OC[C@H](C)C(=O)N[C@@H](Cc2ccccc2)C(=O)OC1 do in these assays?
LT uptake inh: -1%[8 µM]

What do the screens show for `COc1ccc(C(=O)CSc2nnc(-c3cc4ccccc4cc3O)n2Cc2ccco2)cc1`?
SmPrx2 inh: >57; LT uptake inh: inconclusive; AmpC inh det: 15%; AmpC nodet inh: 10µM*

What do the screens show for `Cc1ccc(S(=O)(=O)C2(C(=O)NCc3ccc4c(c3)OCO4)CC2)cc1`?
SmPrx2 inh: >57; LT uptake inh: 1%; AmpC inh det: 11%; AmpC nodet inh: 4µM*[single pt active]

Results for CCNc1ncc2nc(C)c(=O)n(Cc3ccc(F)cc3)c2n1 ?
SmPrx2 inh: >57; LT uptake inh: inconclusive; AmpC inh det: 0%; AmpC nodet inh: 0%

What do the screens show for `Cc1oc(-c2ccccc2F)nc1CS(=O)CC(=O)NCc1ccc2c(c1)OCO2` (stereo not given)?
SmPrx2 inh: >57; LT uptake inh: -11%; AmpC inh det: 12%; AmpC nodet inh: 4µM*[single pt active]

What do the screens show for `Cc1cc(=O)oc2cc(NC(=O)C3COc4ccccc4O3)ccc12` (stereo not given)?
SmPrx2 inh: >57; LT uptake inh: inconclusive; AmpC inh det: -4%; AmpC nodet inh: 10µM*

How did Cc1cc2n(n1)C(c1ccsc1)Nc1ccccc1-2 (stereo not given) do in these assays?
SmPrx2 inh: >57; LT uptake inh: -8%; AmpC inh det: -5%; AmpC nodet inh: 10%

What do the screens show for `Oc1c(Cl)cc(Cl)cc1Sc1cc(Cl)cc(Cl)c1O`?
LT uptake inh: 3.2µM*; AmpC inh det: 6%; AmpC nodet inh: inconclusive

Results for COCCn1c(=O)c(-c2ccc(Cl)cc2)nc2cnc(Oc3ccc(OC)cc3)nc21 ?
SmPrx2 inh: >57; LT uptake inh: -13%; AmpC inh det: -2%; AmpC nodet inh: -7%

Results for FC(F)(F)c1ccccc1-c1cncnc1NCCN1CCOCC1 ?
LT uptake inh: inconclusive; AmpC inh det: 10%; AmpC nodet inh: 45%

What do the screens show for `CC(CCc1ccco1)NC(=O)Cn1ncc2c(=O)oc3ccccc3c21` (stereo not given)?
SmPrx2 inh: >57; LT uptake inh: -15%; AmpC inh det: 14%; AmpC nodet inh: 4µM*[single pt active]

How did COc1ccc(OC)c(C2CC(=O)N3CN(c4ccccc4F)CSC3=C2C#N)c1 (stereo not given) do in these assays?
SmPrx2 inh: >57; LT uptake inh: -7%; AmpC inh det: 12%; AmpC nodet inh: 4µM*[single pt active]

How did CCn1c(SCc2ccc(OC)cc2)nnc1-c1ccncc1 do in these assays?
SmPrx2 inh: >57; LT uptake inh: 13µM*; AmpC inh det: -5%; AmpC nodet inh: 58%

What do the screens show for `O=C1c2cc([N+](=O)[O-])ccc2-c2ccc3c4ccc5c6c(ccc(c7ccc1c2c73)c64)C(=O)c1cc([N+](=O)[O-])ccc1-5`?
SmPrx2 inh: >57; LT uptake inh: -2%[8 µM]; AmpC inh det: -11%[5.75 µM]; AmpC nodet inh: 2.5µM*

How did Cc1cc2ccc(OC(=O)c3ccc(N=C(N)N)cc3)cc2oc1=O do in these assays?
SmPrx2 inh: inconclusive; LT uptake inh: inconclusive; AmpC inh det: -3%[5.75 µM]; AmpC nodet inh: 6%[5.75 µM]

Results for CN(C)Cc1c[nH]c2ccccc12 ?
SmPrx2 inh: >57; LT uptake inh: inconclusive; AmpC inh det: 0%; AmpC nodet inh: 85%

Results for CN1CCN(c2ncnc3ccc(-c4ccccc4C#N)cc23)CC1 ?
SmPrx2 inh: >57; LT uptake inh: inconclusive; AmpC inh det: 5%; AmpC nodet inh: 45%

Results for Cc1ccccc1OCC1CO1 (stereo not given) ?
LT uptake inh: inconclusive; AmpC inh det: 10%; AmpC nodet inh: -8%

How did N#Cc1ccccc1Cn1c(=O)n(-c2ccc(CC(=O)NCc3ccco3)cc2)c(=O)c2sccc21 do in these assays?
SmPrx2 inh: >57; LT uptake inh: inconclusive; AmpC inh det: 10%; AmpC nodet inh: 4µM*[single pt active]

What do the screens show for `O=C(O)/C=C\c1c2ccc(=O)c(O)c-2oc2c(O)c(O)ccc12`?
SmPrx2 inh: >57; LT uptake inh: inconclusive; AmpC inh det: 2µM*; AmpC nodet inh: 1.6µM*

What do the screens show for `Cc1ccc(-c2nc(CS(=O)CC(=O)NCCN3CCOCC3)c(C)o2)cc1` (stereo not given)?
SmPrx2 inh: >57; LT uptake inh: -4%; AmpC inh det: 7%; AmpC nodet inh: 4µM*[single pt active]

Results for Cn1nc(-c2ccc(Cl)cc2)c2cc(C(=O)NCCCN3CCOCC3)sc21 ?
SmPrx2 inh: >57; LT uptake inh: 2.5µM*; AmpC inh det: 13%; AmpC nodet inh: 124%

What do the screens show for `OCCN1CCN(C(c2cccs2)c2ccc3cccnc3c2O)CC1` (stereo not given)?
SmPrx2 inh: >57; LT uptake inh: inconclusive; AmpC inh det: -7%; AmpC nodet inh: 13µM*

How did Cc1ccccc1S(=O)(=O)Cc1ccc(C(=O)N2CCN(c3cccc(C)c3C)CC2)o1 do in these assays?
SmPrx2 inh: >57; LT uptake inh: inconclusive; AmpC inh det: -3%; AmpC nodet inh: 85%

How did COc1ccc(NC(=O)NCCCN2CCN(c3cc(C)ccc3C)CC2)cc1 do in these assays?
SmPrx2 inh: >57; LT uptake inh: inconclusive; AmpC inh det: 12%; AmpC nodet inh: 4µM*[single pt active]

How did COc1ccc2[nH]cc(CCNc3ccnc(-c4ccccc4C)n3)c2c1 do in these assays?
SmPrx2 inh: >57; LT uptake inh: inconclusive; AmpC inh det: -3%; AmpC nodet inh: -4%

Results for Oc1ccc(Cl)cc1-c1cc(-c2ccccc2)n[nH]1 ?
SmPrx2 inh: >57; LT uptake inh: inconclusive; AmpC inh det: 19%; AmpC nodet inh: 4µM*[single pt active]

Results for COc1ccc2nc(NC(=O)C3CCN(S(=O)(=O)c4cccc5nsnc45)CC3)sc2c1 ?
SmPrx2 inh: >57; LT uptake inh: 13µM*; AmpC inh det: 1%; AmpC nodet inh: 7%

What do the screens show for `CC(C)COC(=O)c1ccccc1C(=O)OCC(C)C`?
LT uptake inh: inconclusive; AmpC inh det: 1%; AmpC nodet inh: -3%

How did CC(=O)OC1CC(C)OC(C)O1 (stereo not given) do in these assays?
LT uptake inh: 1%; AmpC inh det: 11%; AmpC nodet inh: -5%

How did Cc1cc2nc(SCC(=O)Nc3nonc3C)c3c(c2cc1C)CCCC3 do in these assays?
SmPrx2 inh: >57; LT uptake inh: -17%; AmpC inh det: 1%; AmpC nodet inh: 13µM*

What do the screens show for `COc1ccc(-c2cc(=O)c3c(O)cc(O)cc3o2)cc1`?
SmPrx2 inh: >57; LT uptake inh: -5%[3.58 µM]; AmpC inh det: -5%[12.8 µM]; AmpC nodet inh: -20%[12.8 µM]
